From PubChem
AmpC inh detg: blocks E. coli AmpC beta-lactamase in detergent assay; P00811; Potency, µM (titrated, usually from 114 µM), without a hit: at the highest dose activity change, negative = inhibition, actives largely listed as inhibitors; AID 485294; AmpC hydrolysis of nitrocefin, absorbance 480 nm, 0.01% Triton; 370,000 tested, 0.041% active;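 also: potency is read from the fitted curve at half-maximal effect; 0% = no-compound wells and -100% = no-enzyme wells; nearly all actives have a fitted effect of over 25% in size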
Target sequence (P00811 whole entry, looked up): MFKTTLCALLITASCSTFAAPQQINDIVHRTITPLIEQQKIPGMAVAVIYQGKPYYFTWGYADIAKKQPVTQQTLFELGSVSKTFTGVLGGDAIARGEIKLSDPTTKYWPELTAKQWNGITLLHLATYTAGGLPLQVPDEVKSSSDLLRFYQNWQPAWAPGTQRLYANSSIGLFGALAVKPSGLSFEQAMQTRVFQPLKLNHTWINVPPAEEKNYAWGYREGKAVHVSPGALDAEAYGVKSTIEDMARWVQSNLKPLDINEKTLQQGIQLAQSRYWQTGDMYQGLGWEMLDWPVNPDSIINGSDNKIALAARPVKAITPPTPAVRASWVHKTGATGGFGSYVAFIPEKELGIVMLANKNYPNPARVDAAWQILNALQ
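20 mM phosphate pH 7.0 + 0.01% (detergent screen) or 0.0001% Triton X-100; 5.3 nM AmpC reagent; cpd preinc 15 min RT; nitrocefin (800 uM stock) to start; A480 q20 s × 4 min; Activity was normalised to no-enzyme and no-compound control wells.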
SARS PLpro yeast-1: blocks SARS-CoV papain-like protease in a yeast assay; S. cerevisiae expressing SARS-CoV PLpro, growth rescue; Potency, µM (top dose mostly 32.9 µM), without a hit: top-dose activity, positive = growth rescue, actives largely listed as activators; 330,000 tested, 0.19% active; calls by dose curve; also: potency is read from the fitted curve at half-maximal effect; 0% is about no effect; nearly all actives have a fitted effect of over 55% in size
Vaccinia Venus: vaccinia inhibition (Venus reporter); Potency, µM (highest dose often 36.5 µM), without a hit: top-dose activity change, negative = inhibition, most hits filed as inhibitors; 330,000 tested, 0.46% active; Vaccinia virus Venus reporter expression, fluorescence; AID 720580; calls by dose curve; tested in A549 cells; also: potency is read from the fitted curve at half-maximal effect; % is scaled to controls: 0 for no effect and ±100 for the full control effect; nearly all actives have a fitted effect of over 30% in size
AmpC inh no detg: blocks E. coli AmpC beta-lactamase in detergent-free assay; P00811; AmpC nitrocefin hydrolysis, absorbance 480 nm, 0.0001% Triton; Potency, µM (doses to about 57.1 µM), without a hit: at the highest dose activity change, negative = inhibition, hits mostly inhibitors; 330,000 tested, 0.52% active;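 also: potency is read from the fitted curve at half-maximal effect; plate controls were no compound for no effect and no enzyme for full effect; nearly all actives have a fitted effect of over 20% in size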
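20 mM phosphate pH 7.0 + 0.01% (detergent screen) or 0.0001% Triton X-100; 5.3 nM AmpC reagent; cpd preinc 15 min RT; nitrocefin (800 uM stock) to start; A480 q20 s × 4 min; Activity was normalised to no-enzyme and no-compound control wells.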
VACV mCherry inh: inhibitors of vaccinia virus infection (mCherry reporter signal); Vaccinia virus mCherry reporter infection, fluorescence; Potency, µM (top dose mostly 36.5 µM), for the others: top-dose activity change, negative = inhibition, usual class: inhibitors; 310,000 tested, 0.63% active; calls by dose curve; tested in A549 cells; also: potency is read from the fitted curve at half-maximal effect; % is scaled to controls: 0 for no effect and ±100 for the full control effect; nearly all actives have a fitted effect of over 35% in size
SARS PLpro yeast-2: Validates SARS-CoV PLpro inhibitor hits in yeast; yeast expressing SARS-CoV PLpro, growth phenotype rescue; 1,000 tested, 19% active; calls only; AID 652038; shares compounds with SARS PLpro yeast-1; call rule not given here
* hit, by the source's call; i = inactive; ? = inconclusive; / = not tested or not shown; + = active, no number; [ ] = dose if it differs, or a comment. Sampled rows, rich in hits. Any-hit rate of the full collection: about 1.3%. Unless noted, calls follow the shape of the dose curve; as a rule, active = well fitted curve in the direction sought with a large enough effect; inconclusive = small, poorly fitted or top-dose-only effect, or another doubt; inactive = no such curve, though single readings can be large; an effect the other way counts as inactive or inconclusive.

SMILES | AmpC inh detg | SARS PLpro yeast-1 | Vaccinia Venus | AmpC inh no detg | VACV mCherry inh | SARS PLpro yeast-2
COCC(=O)Nc1cc(C(=O)N2CCCC(C(N)=O)C2)cc2nc(-c3ccccc3)n(C)c12 (configuration not stated) | / | / | -6% | / | -14% | /
O=C(CCc1c[nH]c2ccccc12)NCc1ccc2c(c1)OCO2 | -3% | -1% | 0% | -31% | -8% | /
CCOc1ccc(NC(=O)CC2S/C(=N/N=C3CCCCCC3)NC2=O)cc1 (configuration not stated) | 1% | ? | / | 11% | / | i
Nc1cc(-c2ccc(Br)cc2)nn1S(=O)(=O)c1ccccc1 | -11% | -6% | -13% | ? | -14% | /
Cc1nc([N+](=O)[O-])c(Br)n1Cc1ccccc1 | 3% | 0% | / | 2% | / | /
CCC(=O)NC(c1cccs1)c1cc([N+](=O)[O-])c2cccnc2c1O (configuration not stated) | -14% | ? | ? | -30% | ? | i
O=C1S/C(=C/c2ccccc2)C(=O)N1CC(O)Cn1c2ccccc2c2ccccc21 (configuration not stated) | -12% | -4% | -26% | 16µM* | -12% | /
CN(CC(=O)Nc1ccc(Cl)c(C(F)(F)F)c1)C(=O)/C=C/c1cccs1 | -7% | ? | / | -16% | / | i
COC(=O)c1c(NS(=O)(=O)c2ccc(C)cc2)sc2c1CCC(C)C2 (configuration not stated) | ? | ? | -11% | -20% | -11% | +
CC1(c2nnc(Cc3ccccc3)o2)CC(c2ccc(OC(F)(F)F)cc2)=NO1 (configuration not stated) | -13% | 10µM* | -17% | 58% | ? | i
C#Cc1cccc(C(=O)NCc2nc(-c3ccccc3NC(C)=O)oc2C)c1 | / | / | -11% | / | -12% | /
O=C(Nc1ccc(N2CCN(c3ccc(C(F)(F)F)cn3)CC2)nc1)c1cccs1 | 1% | -1% | -10%[7.34 µM] | -24% | -6%[7.34 µM] | /
N#C/C(=C\c1cn(Cc2ccccc2)c2ccccc12)C(=O)NCc1ccco1 | -4% | -26% | -36% | -36% | -27% | /
COc1cc(OC)cc(C(=O)N[C@H](C(=O)OCC(=O)Nc2cccc(F)c2)C(C)C)c1 | 2% | 3.5µM* | -13% | 25% | i | i
O=C(CSc1nc(-c2ccco2)cc(C(F)(F)F)n1)Nc1ccc2c(c1)OCO2 | -7% | ? | ? | -36% | ? | +
Cc1c(C(=O)NCCCN2CCCC2=O)cnn1-c1ncc2c(n1)-c1ccccc1CC2 | / | / | -25% | / | ? | /
N#C/C(=C/c1cccs1)c1ccccn1 | 1% | -7% | / | -4% | / | /
COc1cc([N+](=O)[O-])cc(/C=N/NC(=O)C(C)Nc2cccc3ccccc23)c1O (configuration not stated) | -10% | 10µM* | -22% | -38% | -14% | ?
Cc1ccc(CN2CCN(/N=C/c3sccc3C)CC2)c(C)c1 | -6% | 11µM* | -8% | -33% | -4% | i
Cc1nn(C)cc1CNc1nc(C)c(-c2ccn(CC3COc4ccccc4O3)n2)s1 (configuration not stated) | / | / | -10% | / | -9% | /
CCS(=O)(=O)N1Cc2cc(C(=O)NCC3CC3)nc(-c3cccc(-c4cccnc4)c3)c2[C@@H]1CCO | / | / | ? | / | i | /
Cc1ccc2nc(CS)[nH]c2c1 | / | / | 7% | / | 25% | /
Cc1cccc(NC(=O)CSc2ccc(-c3ccccn3)nn2)c1 | -7% | / | -19% | / | ? | /
CCC(C)n1c(O)c(/C=N/NC(=O)c2ccncc2)c(=O)[nH]c1=S (configuration not stated) | -12% | 11µM* | 6% | -33% | 13% | i
N#Cc1ccc(S(=O)(=O)N2CCN(CN3C(=O)CC4(CCCC4)C3=O)CC2)cc1 | / | / | -4% | / | i | /
SMILES | AmpC inh detg | SARS PLpro yeast-1 | Vaccinia Venus | AmpC inh no detg | VACV mCherry inh | SARS PLpro yeast-2
CCc1nc(Nc2ccc(OC)c(OC)c2)c2nnn(Cc3ccccc3Cl)c2n1 | 1% | 18µM* | ? | 42% | / | +
C/C(=N\NC(N)=S)c1ccc(Cl)s1 | ? | 10µM* | ? | -21% | 0.35µM* | ?
CCN(CC)c1ccc(/C=N/NC(=O)c2cccc(S(=O)(=O)Nc3ccccc3OC)c2)cc1 | -5% | -1% | / | -30% | / | /
COC(=O)[C@@H]1CCCN1Cc1ccc2c(c1)CN(Cc1coc3ccccc3c1=O)CCO2 | / | / | 14% | / | -4% | /
CCN(Cc1ccncc1)Cc1ccc2c(c1)CN(C(=O)c1ccccc1)CCO2 | / | / | 5% | / | -7% | /
N#CC1C(=O)NC(N2CCN(c3ccccc3)CC2)=NC12CCCCC2 (configuration not stated) | -10% | 16µM* | / | -14% | / | i
COc1ccc(CNC(=O)c2ccc(Br)cc2)cc1 | 5% | -1% | / | -3% | / | /
COc1cc2c(NC3CCN(C)CC3)nc(N3CCCN(C)CC3)nc2cc1OCCCCCCN(C)C | / | / | 7.1µM* | / | 5µM* | /
CCOc1ccc(CCNC(=O)c2ccc(CS(=O)Cc3ccc(Cl)cc3)o2)cc1 (configuration not stated) | 1% | ? | -13% | 128% | -14% | i
